Drawing on PubChem BioAssay (NCI), this text covers growth for nine compounds.

Among the test systems are MOLT-4 leukemia; RPMI-8226 leukemia; OVCAR-8 ovarian; OVCAR-5 ovarian; SK-OV-3 ovarian; IGROV1 ovarian; OVCAR-3 ovarian; HS 578T breast; NCI/ADR-RES ovarian; T-47D breast; BT-549 breast; MDA-MB-435 melanoma; MCF7 breast; HCT-116 colon; HCC-2998 colon; KM12 colon; SW-620 colon; OVCAR-4 ovarian.
Holding throughout (assay): NCI-60 one-dose screen, 48 h (100 = growth as untreated, 0 = no growth, -100 = all killed)
Common to all, as to conditions: 10 µM unless noted

About 83,000 compounds went through this panel and 20% of them were active in at least one assay; those are over-represented in the sample as a whole.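 48-hour exposure, single concentration, 96-well plates; percent growth endpoint where 0 means no net growth. Active: below 10.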 A number with no mark means an inactive call. Calls of active or inactive are those of the source.

With `Cc1cccc(N2CCN(C(C)C#N)CC2)c1` (stereo not drawn), the growth in the assay on MOLT-4 leukemia was 106%; in the assay on RPMI-8226 leukemia it was 104%; with OVCAR-8 ovarian, 106%; in the assay with OVCAR-5 ovarian, 103%; in the assay with SK-OV-3 ovarian it was 102%; in the assay with IGROV1 ovarian, 108%. In addition, the growth in the assay with OVCAR-3 ovarian is 109%; with HS 578T breast, 96.3%; in the assay on NCI/ADR-RES ovarian, 96.9%; in the assay with T-47D breast, 98.4%; in the assay with BT-549 breast, 92.4%; in the assay with MDA-MB-435 melanoma it was 98.4%. In addition, the growth in the assay with MCF7 breast was 99.3%; in the assay with HCT-116 colon, 108%; with HCC-2998 colon, 96.9%; in the assay on KM12 colon it was 108%.
Regarding `[Au+].[N-]=C=O.c1ccc(CN2[CH-]N(Cc3ccccc3)C(c3ccccc3)=C2c2ccccc2)cc1`, the growth is 76.1% in the assay with MOLT-4 leukemia; 63.9% with RPMI-8226 leukemia; 98.9% in the assay with OVCAR-8 ovarian; 145% in the assay on OVCAR-5 ovarian; 96.8% in the assay on SK-OV-3 ovarian; 81.1% in the assay with IGROV1 ovarian. Besides, the growth was 82.6% in the assay with OVCAR-3 ovarian; 84.4% in the assay with HS 578T breast; 109% in the assay on NCI/ADR-RES ovarian; 52.4% in the assay with T-47D breast; 89.8% in the assay with BT-549 breast; 101% in the assay on MDA-MB-435 melanoma. In addition, the growth in the assay with SW-620 colon is 89.6%; in the assay on MCF7 breast, 46.1%; with HCT-116 colon, 67.6%; in the assay on HCC-2998 colon, 79.9%; with KM12 colon, 90.4%.
On to `NC(N)=N/N=C\c1c[nH]c2ccc(Br)cc12`, for which the growth in the assay with MOLT-4 leukemia was 79.2%; with RPMI-8226 leukemia, 80.8%; with OVCAR-8 ovarian it was 83.1%; in the assay on OVCAR-5 ovarian, 91.8%; in the assay on OVCAR-4 ovarian, 97.2%; in the assay with SK-OV-3 ovarian it was 97.4%. In addition, the growth in the assay on IGROV1 ovarian is 101%; in the assay on OVCAR-3 ovarian, 81.4%; in the assay on HS 578T breast it was 80.6%; in the assay on NCI/ADR-RES ovarian it was 87%; with T-47D breast, 36.6%; in the assay on BT-549 breast it was 23.7%. In addition, the growth with MDA-MB-435 melanoma was 98.1%; in the assay on SW-620 colon, 101%; in the assay with MCF7 breast, 75.4%; with HCT-116 colon, 92%; in the assay on KM12 colon it was 94.9%.
Regarding `Nc1nc([Se])c2ncn(C3OC(CO)C(O)C3O)c2n1` (stereo not drawn), the growth in the assay with MOLT-4 leukemia was 7.08% (active); in the assay with RPMI-8226 leukemia, 23.9%; in the assay with OVCAR-8 ovarian it was 55.8%; in the assay with OVCAR-5 ovarian, 60.8%; in the assay on OVCAR-4 ovarian it was 79.5%; in the assay with SK-OV-3 ovarian, 77.7%. Besides, the growth in the assay with OVCAR-3 ovarian was 104%; with HS 578T breast it was 75.4%; in the assay on NCI/ADR-RES ovarian, 41.5%; in the assay with T-47D breast, 93.5%; in the assay on BT-549 breast, 69.7%; with MDA-MB-435 melanoma it was 74.3%. In addition, the growth in the assay with SW-620 colon is 82.1%; with MCF7 breast it was 42.9%; in the assay with HCT-116 colon, 28.1%; in the assay on HCC-2998 colon, 88.7%.
In the case of `C[C@]12CC[C@@H]3c4ccc(Oc5nc(N6CC6)nc(N6CC6)n5)cc4CC[C@H]3[C@@H]1CCC2=O`, the growth was -25.2% (active) with MOLT-4 leukemia; 0.429% (active) with RPMI-8226 leukemia; 36.4% in the assay with OVCAR-8 ovarian; 31.6% in the assay on OVCAR-4 ovarian; 36.1% in the assay on SK-OV-3 ovarian; 27.8% in the assay with IGROV1 ovarian. The growth was 15.6% in the assay with OVCAR-3 ovarian; 45.4% with HS 578T breast; 41.2% in the assay on NCI/ADR-RES ovarian; 33.7% with T-47D breast; 53.9% with BT-549 breast; 48.5% in the assay on MDA-MB-435 melanoma. Also, the growth in the assay with SW-620 colon is 25.1%; with MCF7 breast, 20.6%; in the assay on HCC-2998 colon, 37%; with KM12 colon, 50%.
For the compound `COc1ccc(/C=C\c2cc(OC)c(OC)c(OC)c2)cc1NC(=O)/C=C/c1ccc(OC)c(OC)c1`, the growth is 17.3% in the assay on MOLT-4 leukemia; 44.4% with OVCAR-8 ovarian; 55.4% in the assay with OVCAR-5 ovarian; 58.7% with OVCAR-4 ovarian; -19.5% (active) with SK-OV-3 ovarian; 55.1% in the assay on IGROV1 ovarian. Moreover, the growth with OVCAR-3 ovarian was 1.59% (active); with HS 578T breast it was 31.3%; in the assay with NCI/ADR-RES ovarian, -8.84% (active); in the assay with T-47D breast, 40.2%; in the assay on BT-549 breast it was 39.1%; in the assay on MDA-MB-435 melanoma, -51.4% (active). The growth was 39.2% with SW-620 colon; 21.3% in the assay on MCF7 breast; 25% with HCT-116 colon; -3.07% (active) in the assay on HCC-2998 colon; 27.3% in the assay on KM12 colon.
Take `O=C(NCCN1CC1)C(=O)NCCN1CC1`: the growth is 55.3% in the assay on MOLT-4 leukemia; 98.5% in the assay on RPMI-8226 leukemia; 69.3% with OVCAR-8 ovarian; 104% with OVCAR-5 ovarian; 106% in the assay with OVCAR-4 ovarian; 98% in the assay with SK-OV-3 ovarian. Moreover, the growth in the assay with IGROV1 ovarian is 78.5%; in the assay on OVCAR-3 ovarian, 99.6%; with HS 578T breast, 107%; with NCI/ADR-RES ovarian, 79.5%; in the assay on T-47D breast, 88.2%; with BT-549 breast it was 88.7%. The growth is 84.7% in the assay on SW-620 colon; 65.8% in the assay with MCF7 breast; 87.9% in the assay on HCT-116 colon; 89.1% in the assay with HCC-2998 colon; 97.8% with KM12 colon.
`CCCCN(CCCC)P(=O)(Oc1ccccc1)Oc1ccccc1`: the growth with MOLT-4 leukemia is 39.4%; in the assay with RPMI-8226 leukemia it was 54.4%; in the assay on OVCAR-8 ovarian, 84.1%; in the assay on OVCAR-5 ovarian it was 94.1%; with SK-OV-3 ovarian, 66.7%; with IGROV1 ovarian it was 57.3%. Moreover, the growth in the assay on OVCAR-3 ovarian is 87.2%; with HS 578T breast, 85.3%; with NCI/ADR-RES ovarian it was 51.4%; in the assay on T-47D breast, 47.4%; with BT-549 breast, 73.5%; in the assay on MDA-MB-435 melanoma, 71.4%. In addition, the growth with SW-620 colon was 52%; in the assay on MCF7 breast, 48.4%; in the assay with HCT-116 colon it was 29.2%; in the assay on HCC-2998 colon it was 83.7%.
On to `CCCCCCCOC(C(=O)OCCN(CC)CC)(c1ccccc1)c1ccccc1`, for which the growth with MOLT-4 leukemia was 70.3%; with RPMI-8226 leukemia, 72.4%; with OVCAR-8 ovarian, 104%; in the assay on OVCAR-5 ovarian, 91.3%; in the assay on SK-OV-3 ovarian, 104%; in the assay on IGROV1 ovarian, 68.7%. Moreover, the growth was 94.1% with OVCAR-3 ovarian; 94.5% in the assay with HS 578T breast; 97.8% in the assay on NCI/ADR-RES ovarian; 86% with T-47D breast; 88.3% in the assay with BT-549 breast; 77.3% in the assay on SW-620 colon. The growth is 115% with MCF7 breast, 58% in the assay with HCT-116 colon, 88.5% with HCC-2998 colon and 78.4% in the assay with KM12 colon.
